Molecules are shown by their SMILES. A structure can be active in one record and inactive in another. Calls of active or inactive are those of the source. Rule for the calls: active = hit-call score of the fitted dose curve at least 0.9, where 1 is the maximum; inactive = score below 0.9.

In general, AC50 refers to the midpoint of the concentration-response curve, whichever way the signal moves.

A short description of assay [1]: ATG_PBREM_CIS: Attagene CIS-FACTORIAL HepG2 Assay for human Phenobarbital-responsive Enhancer Module (PBREM) (AID 2282955). The note with it: HepG2 PBREM cis-reporter, Attagene multiplexed transcription; actives raise or lower the signal. The method in brief:
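Reporter mRNA read by RT-PCR, 6-FAM primer extension, HpaI digestion and capillary electrophoresis. Transfected HepG2 cells, 24 h compound exposure. Gain or loss of signal fitted bidirectionally relative to DMSO baseline.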

Assay [2] concerns the target Paired box protein Pax-6 (Homo sapiens) (UniProt P26367). The assay is described as follows: ATG_Pax6_CIS: Attagene CIS-FACTORIAL HepG2 Assay for human Paired Box 6 (PAX6) (AID 2282956). To be noted: HepG2 CIS-FACTORIAL PAX6 reporter transcription, RNA readout; actives raise or lower the signal. Summed up:
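After twenty-four hours of chemical exposure, transfected HepG2 cells are harvested for RNA. Cis-promoter reporter transcripts are amplified, fluorescently labelled and sized by capillary electrophoresis, with gain and loss of signal scored against DMSO.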

Assay [3] can be described thus: ATG_PXRE_CIS: Attagene CIS-FACTORIAL HepG2 Assay for human Pregnane X Receptor Element (PXRE) (AID 2282957). The note with it: HepG2 Attagene CIS-FACTORIAL PXRE reporter, mRNA; actives raise or lower the signal. The method in brief: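 Multiplexed cis-reporter assay in transiently transfected human HepG2 cells; 24 h chemical exposure. Reporter transcripts quantified by RT-PCR with fluorescent labeling and capillary electrophoresis.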

The nature of assay [4]: ATG_RORE_CIS: Attagene CIS-FACTORIAL HepG2 Assay for human RAR-related Orphan Receptor Element (RORE) (AID 2282959). To be noted: HepG2 Attagene cis-factorial RORE reporter, mRNA; actives raise or lower the signal. Summed up: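 Readout: fluorescent reporter mRNA by RT-PCR plus capillary electrophoresis, 24 h after dosing transfected HepG2 cells. Endogenous transcription factor activity on a cis promoter element is measured. Gain or loss of signal fitted against DMSO.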

The nature of assay [5]: ATG_Sox_CIS: Attagene CIS-FACTORIAL HepG2 Assay for human SRY-box transcription factor (SOX) (AID 2282960). The note with it: HepG2 Attagene cis-factorial SOX reporter, mRNA; actives raise or lower the signal. The method in brief: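 Read-out: fluorescent RT-PCR products of SOX1-linked reporter transcripts resolved by capillary electrophoresis, fitted bidirectionally against DMSO. Transiently transfected HepG2 cells, 24 h after chemical exposure, endogenous transcription factor activity.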

Assay [6] addresses Transcription factor Sp1 (Homo sapiens) (UniProt P08047). The experiment in a line: ATG_Sp1_CIS: Attagene CIS-FACTORIAL HepG2 Assay for human Specificity Protein 1 (Sp1) (AID 2282961). To be noted: HepG2 Sp1 cis-reporter transcription, actives raise or lower the signal. Summed up: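 Read-out: fluorescence of 6-FAM-labeled, HpaI-digested RT-PCR products separated by capillary electrophoresis. HepG2 cells carried transfected cis-element reporter units and were exposed to chemicals for 24 h; gain or loss of signal fitted relative to DMSO.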

Assay [7] in a line: ATG_SREBP_CIS: Attagene CIS-FACTORIAL HepG2 Assay for human Sterol Regulatory Element Binding (SREBP) (AID 2282962). The note with it: HepG2 Attagene cis-factorial SREBP reporter, mRNA; actives raise or lower the signal. Summed up: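 Twenty-four hours after chemical dosing of transfected HepG2 cultures, reporter RNA was converted to cDNA, amplified, end-labelled with 6-FAM and resolved by capillary electrophoresis. Responses were fitted relative to DMSO.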

In assay [8] the target is Signal transducer and activator of transcription 3 (Homo sapiens) (UniProt P40763). The assay is described as follows: ATG_STAT3_CIS: Attagene CIS-FACTORIAL HepG2 Assay for human Signal Transducer and Activator of Transcription 3 (STAT3) (AID 2282963). The note with it: HepG2, Attagene cis-factorial STAT3 reporter transcription; actives raise or lower the signal. Summed up:
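Transcript-level reporter assay. HepG2 transient MRTU transfection, 24 h exposure, fluorescence detection after RT-PCR and CE; DMSO baseline.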

Assay [9] is described as follows: ATG_TA_CIS: Attagene CIS-FACTORIAL HepG2 Assay for human TA Basal Promoter (AID 2282964). To be noted: HepG2 Attagene CIS-factorial TA basal promoter reporter; actives raise or lower the signal. The method in brief: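 Fluorescence from labelled RT-PCR reporter fragments, separated by capillary electrophoresis, gives the signal. Cells: HepG2 transiently carrying multiple reporter units, 24 h chemical dosing. Gain or loss relative to DMSO.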

Assay [10] can be described thus: ATG_PPRE_CIS: Attagene CIS-FACTORIAL HepG2 Assay for human Peroxisome Proliferator-activated Response Element (PPRE) (AID 2282958). The note with it: HepG2 PPRE cis-element reporter, Attagene transcription factor profiling; actives raise or lower the signal. Summed up: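 Read-out: fluorescent reporter mRNA fragments resolved by capillary electrophoresis after RT-PCR. HepG2 cells carried transiently transfected PPRE-driven cis reporter constructs and were dosed for 24 h; gain or loss of signal fitted relative to DMSO.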

Signal transducer and activator of transcription 3 (Homo sapiens), sequence (P40763 whole entry, looked up): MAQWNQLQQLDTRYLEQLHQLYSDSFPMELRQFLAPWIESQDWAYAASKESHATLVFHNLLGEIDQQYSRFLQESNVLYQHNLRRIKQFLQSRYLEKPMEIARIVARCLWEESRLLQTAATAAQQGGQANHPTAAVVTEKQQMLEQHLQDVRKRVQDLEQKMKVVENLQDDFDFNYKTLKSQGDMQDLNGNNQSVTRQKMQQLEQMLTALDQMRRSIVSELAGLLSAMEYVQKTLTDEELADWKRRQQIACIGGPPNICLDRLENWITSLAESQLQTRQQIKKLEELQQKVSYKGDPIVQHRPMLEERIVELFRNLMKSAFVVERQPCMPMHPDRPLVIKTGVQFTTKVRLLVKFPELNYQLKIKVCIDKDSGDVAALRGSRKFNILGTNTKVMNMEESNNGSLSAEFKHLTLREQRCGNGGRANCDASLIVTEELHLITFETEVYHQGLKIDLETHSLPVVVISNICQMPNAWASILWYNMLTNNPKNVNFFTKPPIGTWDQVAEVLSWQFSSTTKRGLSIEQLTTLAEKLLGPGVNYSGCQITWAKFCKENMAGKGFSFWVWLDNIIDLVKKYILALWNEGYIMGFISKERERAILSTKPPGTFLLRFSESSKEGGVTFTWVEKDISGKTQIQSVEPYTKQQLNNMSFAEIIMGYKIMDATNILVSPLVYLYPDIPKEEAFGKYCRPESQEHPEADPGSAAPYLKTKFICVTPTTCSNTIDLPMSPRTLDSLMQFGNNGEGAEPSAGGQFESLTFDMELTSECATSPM
Paired box protein Pax-6 (Homo sapiens), sequence (P26367 whole entry, looked up): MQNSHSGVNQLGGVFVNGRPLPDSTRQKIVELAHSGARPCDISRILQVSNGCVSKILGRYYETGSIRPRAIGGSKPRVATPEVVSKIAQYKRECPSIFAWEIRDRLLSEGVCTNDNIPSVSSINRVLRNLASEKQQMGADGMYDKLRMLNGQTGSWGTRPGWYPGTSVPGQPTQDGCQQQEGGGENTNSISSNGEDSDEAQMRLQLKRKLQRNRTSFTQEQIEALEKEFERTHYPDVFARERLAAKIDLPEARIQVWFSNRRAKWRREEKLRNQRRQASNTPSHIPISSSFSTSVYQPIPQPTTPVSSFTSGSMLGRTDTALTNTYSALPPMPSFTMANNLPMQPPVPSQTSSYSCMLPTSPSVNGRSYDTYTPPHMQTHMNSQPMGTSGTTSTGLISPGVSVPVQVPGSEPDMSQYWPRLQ
Transcription factor Sp1 (Homo sapiens), sequence (P08047 whole entry, looked up): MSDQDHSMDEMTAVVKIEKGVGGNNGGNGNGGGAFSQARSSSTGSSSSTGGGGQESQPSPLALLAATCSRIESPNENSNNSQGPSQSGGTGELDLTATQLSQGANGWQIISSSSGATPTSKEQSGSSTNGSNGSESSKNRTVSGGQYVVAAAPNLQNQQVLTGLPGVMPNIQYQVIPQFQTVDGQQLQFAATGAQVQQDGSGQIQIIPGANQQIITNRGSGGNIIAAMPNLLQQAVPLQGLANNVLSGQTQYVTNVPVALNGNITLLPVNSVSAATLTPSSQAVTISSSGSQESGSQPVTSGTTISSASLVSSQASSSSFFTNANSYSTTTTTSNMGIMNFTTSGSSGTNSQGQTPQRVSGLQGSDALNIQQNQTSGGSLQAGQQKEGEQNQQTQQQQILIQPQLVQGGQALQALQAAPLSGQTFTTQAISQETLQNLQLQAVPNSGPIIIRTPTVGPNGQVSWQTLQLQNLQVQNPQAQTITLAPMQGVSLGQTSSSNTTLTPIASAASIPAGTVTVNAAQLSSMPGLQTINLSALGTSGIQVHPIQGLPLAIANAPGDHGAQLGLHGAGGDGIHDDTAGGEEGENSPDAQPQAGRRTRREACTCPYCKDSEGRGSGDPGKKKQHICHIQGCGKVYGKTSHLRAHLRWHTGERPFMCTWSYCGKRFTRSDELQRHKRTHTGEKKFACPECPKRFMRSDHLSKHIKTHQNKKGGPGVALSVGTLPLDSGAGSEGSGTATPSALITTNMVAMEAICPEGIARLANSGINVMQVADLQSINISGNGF

Turning to `c1ccc(OP(Oc2ccccc2)Oc2ccccc2)cc1`, the result in assay [1], in assay [2], in assay [4], in assay [5], in [6] and in assay [7] was inactive. Moreover, the compound was classed as inactive in assay [8] and in assay [9]. For the same compound, in [3], the AC50 was 39.7 µM (active).

With `CCCCc1ccc(O)cc1`, the outcome in assay [1], in assay [2], in assay [3], in assay [10], in assay [4] and in assay [6] was inactive. For the same compound, the call in assay [7], in assay [8] and in [9] was inactive.

For the compound `CCOP(=S)(OCC)SCSCC`, the compound was classed as inactive in assay [2], in [6], in assay [7], in assay [8] and in [9]. Besides, the AC50 was 11.7 µM (active) in assay [3] and 176 µM (active) in assay [10].

With `N#Cc1c(-c2ccc(Cl)cc2)[nH]c(C(F)(F)F)c1Br`, the AC50 is 0.122 µM (active) in assay [1], 2.6 µM (active) in assay [3], 1 µM (active) in assay [4] and 0.274 µM (active) in assay [7]. Also, the compound was classed as inactive in [2], in [10], in assay [6], in assay [8] and in assay [9].

Take `Cc1ccc(O)cc1C`: the result in assay [1], in assay [2], in assay [3], in [4], in [5] and in assay [6] was inactive. For the same compound, the call in assay [7], in assay [8] and in assay [9] was inactive.

Regarding `N#C/C=C/c1ccccc1`, the result in assay [1], in assay [2], in assay [3], in assay [10], in assay [4] and in assay [6] was inactive. For the same compound, the compound was called inactive in [7], in assay [8] and in assay [9].

In the case of `CC(Cl)(Cl)C(=O)O`, the result in [2], in [3], in assay [10], in [4], in assay [5] and in [6] was inactive. Moreover, the result in assay [7], in assay [8] and in assay [9] was inactive.

For the compound `CC(C)(C)N(NC(=O)c1ccc(Cl)cc1)C(=O)c1ccccc1`, the result in [1], in assay [2], in [10], in assay [4], in [6] and in assay [7] was inactive. Moreover, the result in assay [8] and in [9] was inactive. The AC50 in assay [3] was 4.36 µM (active).

`c1nc[nH]n1`: the outcome in [1], in assay [2], in assay [10], in assay [4], in assay [6] and in assay [7] was inactive. For the same compound, the compound was called inactive in [8] and in assay [9]. The concentration at half-maximal activity (AC50) in assay [3] was 59.3 µM (active).

`CCOP(=S)(OCC)SCS(=O)(=O)CC`: the outcome in [1], in [2], in assay [10], in assay [5], in assay [6] and in assay [7] was inactive. The result in assay [8] and in assay [9] was inactive. In assay [3], the AC50 was 11.3 µM (active).

Consider `O=C(O)CF`, for which the compound was called inactive in assay [2], in [3], in assay [4], in assay [5], in [6] and in assay [7]. The result in [8] and in [9] was inactive. The half-maximal activity concentration (AC50) in [3] is 100 µM (active).

Regarding `O=[N+]([O-])c1ccccc1`, the outcome in assay [2], in assay [3], in assay [10], in [4], in [6] and in assay [7] was inactive. Besides, the call in [8] and in [9] was inactive.

`CCOP(=O)(O)C(N)=O`: the outcome in assay [1], in [2], in [10], in assay [5], in [6] and in assay [7] was inactive. Moreover, the result in [8] and in [9] was inactive. Besides, the AC50 in assay [3] was 47.9 µM (active).

For `OCC(F)(F)OC(F)(F)C(F)(F)OC(F)(F)C(F)(F)OC(F)(F)F`, the result in assay [1], in [2], in [3], in [10], in [4] and in assay [6] was inactive. Also, the outcome in assay [7], in assay [8] and in [9] was inactive.

Regarding `C=CC(=O)OCC(CC)(COC(=O)C=C)COC(=O)C=C`, the outcome in [1], in assay [3], in [10], in [4], in assay [8] and in assay [9] was inactive. Further, the figures for the half-maximal activity concentration (AC50) in assay [2], in assay [6] and in assay [7] were 15.5 µM (active), 26.2 µM (active) and 27 µM (active), respectively.

On to `CO/N=C(/C(=O)OC)c1ccccc1COc1ccccc1C`, for which the outcome in assay [1], in assay [5], in assay [6], in assay [7], in assay [8] and in assay [9] was inactive. The AC50 in assay [2] is 70.1 µM (active); in assay [3] it was 4.57 µM (active); in [4] it was 36.5 µM (active).

On to `CCCCN(CCCC)N=O`, for which the outcome in assay [2], in [4], in assay [6], in assay [7], in assay [8] and in assay [9] was inactive. Besides, in assay [3], the concentration at half-maximal activity (AC50) was 42.7 µM (active).

As for `CCNc1nc(Cl)nc(NC(C)(C)C)n1`, the result in [1], in assay [2], in [10], in [4], in assay [6] and in assay [7] was inactive. Besides, the outcome in [8] and in [9] was inactive. Further, in assay [3], the AC50 is 6.16 µM (active).

Source of the values: PubChem BioAssay (EPA / NIEHS).
